The values that follow come from ChEMBL document CHEMBL3988442, “University of Dundee, Small-Polar-MMV Screening Library” (2021).

Each structure is given as a SMILES string.

The target of the test is AMP-activated protein kinase, AMPK (Homo sapiens) (UniProt P54646+O43741+P54619+Q9UGJ0+Q9Y478+Q13131+Q9UGI9). In words: AMP-dependent Kinase enzyme assay. An in vitro enzyme assay that detects ADP turnover that is directly proportional to AMPK activity. This uses naive AMPK that is activated during the assay with MK-8722. Format: functional. More on the design: scale not given: direction of the effect not stated beside the values. As to conditions: 30 µM.
As for `CCc1ncc2c(n1)CN(c1cc(N3CCN(C)CC3)nc(N)n1)C2`, the Percent Effect was -137%.

As to `Cc1ncc(C(=O)N2CCOC(C(=O)N3CCCCCC3)C2)c(C)n1` (centres undefined), the Percent Effect was -3.31%.

Consider `CC(C)c1cc(C2CCN(C(=O)Cn3cnc4ccccc43)CC2)[nH]n1`, for which the Percent Effect came to 10.5%.

Consider `Cc1cc(CC(=O)NC2CCCN(c3ccccc3F)C2=O)n[nH]1` (centres undefined), for which the Percent Effect amounted to 10.6%.

`CCn1c(C2CCCNC2)nn(CCn2cncn2)c1=O` (centres undefined): the Percent Effect was -3.33%.

Turning to `O=C(c1ccc2[nH]cnc2c1)N1CCC(Oc2ccccn2)CC1`, the Percent Effect is 3.35%.

`COCCN(CC(F)F)c1cc(COC)nc2ncnn12`: the Percent Effect was 0.272%.

For the compound `O=C1NCCN2CCN(Cc3ccc(Cl)c(Cl)c3)CC12` (centres undefined), the Percent Effect was -0.338%.

With `Cc1cc2ccccc2n1CCC(=O)N1CCCC(O)(CN(C)C)CC1` (centres undefined), the Percent Effect worked out at 0.58%.

As to `O=C(C1CCCOC1)N1CCN(CC(F)(F)F)c2ccccc21` (centres undefined), the Percent Effect was found to be 6.14%.

As to `COC(=O)c1cccc(C(=O)N(CCC#N)CC(C)(C)C)c1`, the Percent Effect amounted to 2.62%.

With `Cc1cc(-c2cnc(N3CCC(C(N)=O)CC3)nc2C(C)C)on1`, the Percent Effect came to 21.5%.

Take `N#Cc1cccnc1Nc1ccc(N2CCC(C(N)=O)CC2)cc1`: the Percent Effect amounted to 19%.

Turning to `Cc1cc(CNC2(CO)CCOCC2)ccc1Br`, the Percent Effect came to 5.13%.

Turning to `Cc1noc(C)c1-c1n[nH]c2c1CN(S(=O)(=O)c1cccs1)CC2`, the Percent Effect turned out to be 2.21%.

In the case of `CCC[C@H]1CN(Cc2cc(C#N)n(C)c2C)C[C@@H]1N(C)C`, the Percent Effect is 2.21%.

Regarding `COCC(=O)N1CCC(c2c(C(=O)N(C)C)sc3ncccc23)C1` (centres undefined), the Percent Effect was found to be 1.82%.

Turning to `CCOc1cc(NC(=O)N2CCC3(CCOCC3)C2)ccc1C`, the Percent Effect was -0.853%.

As to `CCC1(CC)CC(=O)N(CC(O)c2cccc(F)c2)C1=O` (centres undefined), the Percent Effect amounted to 12.2%.

In the case of `CCCS(=O)(=O)N1CCCN(CCCOC)CC1`, the Percent Effect worked out at 11.7%.

On to `CCC(CNS(=O)(=O)c1cccc(C(=O)OC)c1)N1CCCC1` (centres undefined), for which the Percent Effect is -8.76%.

Regarding `Cc1nc(CN2CCOCC2c2[nH]ncc2C)cs1` (centres undefined), the Percent Effect came to 12.1%.

`CCc1nnc(C(C)N2CCN(CCC(=O)NC3CC3)CC2)o1` (centres undefined): the Percent Effect amounted to 8.34%.

Consider `Cc1nn(C)c2nc(NC3CCNCC3)sc12`, for which the Percent Effect stood at 0.889%.

For the compound `CCC(C(=O)NCCc1coc(-c2ccc(C)cc2)n1)N(C)C` (centres undefined), the Percent Effect worked out at 6.54%.

As for `Cc1cc(N2CCC3(CCCN(CCO)C3=O)C2)nc2ccccc12` (centres undefined), the Percent Effect came out at 9.84%.

With `Cc1nc(CNC(=O)Nc2cc(F)ccc2N2CCN(C)CC2)no1`, the Percent Effect came to 13.3%.

Regarding `O=C1CCCN1C1CCCN(CCn2cc(Cl)cn2)C1` (centres undefined), the Percent Effect came to 7.29%.

For `Cc1[nH]ccc1C(=O)N1CCCC(c2ccc(C(=O)O)cc2)C1` (centres undefined), the Percent Effect was -0.307%.

With `Cn1cc(S(=O)(=O)N(Cc2ccc(F)cc2F)C2CC2)cc1C(N)=O`, the Percent Effect worked out at 3.23%.

On to `CN(C)Cc1cccc(-c2cccnc2C(=O)NCc2cn(C)cn2)c1`, for which the Percent Effect was 23.4%.

On to `Cc1csc(C(=O)N2CC(S(=O)(=O)C3CCCCC3)C2)c1`, for which the Percent Effect was -2.28%.

Regarding `O=C(CCn1cncn1)NCCOc1cccc(Cl)c1`, the Percent Effect is -7.83%.

Take `O=C(NCc1nccs1)N1CCOC(c2ccccc2Cl)C1` (centres undefined): the Percent Effect came out at 4.45%.

As to `COc1cccc2c1OCC(Cc1cc(C(=O)N3CCCC3)ccn1)C2` (centres undefined), the Percent Effect came to 5.36%.

For the compound `COCC(=O)NCc1ccc(-c2ncncc2C(=O)N(C)C)cc1`, the Percent Effect turned out to be 5.99%.

As for `CCc1c(C)nc2cc(-c3nccn3C)nn2c1N1CCCC(CO)C1` (centres undefined), the Percent Effect was found to be 26%.

As to `CCC(C)C(=O)N(C)Cc1cc(F)ccc1N1CCC(OC)CC1` (centres undefined), the Percent Effect was 8.71%.

With `CCOC(=O)N(C)C1CCN(Cc2cnc3ccccn23)CC1`, the Percent Effect was 0.795%.
